Screening data as filed in PubChem BioAssay.
ClpP mod = qHTS Assay for Activators of ClpP. ATP-dependent Clp protease proteolytic subunit (Bacillus subtilis (strain 168)), P80244. purified B. subtilis ClpP, FRET peptide cleavage, 20 min. Potency, µM (series often up to 57.5 µM), for inactives: at the top dose activity change, negative = active. 340,000 tested, 1.9% active. AID 651965, 2013; active = well fitted falling curve with a large enough effect; inconclusive = small, poorly fitted or top-dose-only effect; inactive = no such curve, though single readings can be large or run the other way; note: potency is the fitted concentration of half-maximal effect; the source files actives as falling curves though it sought activators and does not explain the sign; nearly all actives have a fitted effect of over 65% in size
Target sequence (P80244 whole entry, looked up): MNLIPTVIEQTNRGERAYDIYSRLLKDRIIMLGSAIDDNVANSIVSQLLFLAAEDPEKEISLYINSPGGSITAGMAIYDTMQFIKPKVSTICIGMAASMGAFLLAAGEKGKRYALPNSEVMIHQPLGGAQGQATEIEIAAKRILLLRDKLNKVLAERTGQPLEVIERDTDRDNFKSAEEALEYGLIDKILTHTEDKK
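ClpP 10 microg/mL final, pH 8 Tris/KCl buffer with BSA, glycerol, Tween-20; compound pinned in; FRET-FV substrate; RT 20 min; Ex320/Em430; ΔFRET vs ADEP 5.8 microM, DMSO, no enzyme.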
a7 integrin act = integrin-mediated muscular dystrophy alleviation activation; 350,000 tested, 0.064% active; Potency, µM (highest dose often 38.3 µM), for the others: at the highest dose activation, most hits filed as activators; AID 624291; alpha7betagal myoblasts, beta-gal FDG fluorescence, 48 h;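 note: potency is the fitted concentration of half-maximal effect; 100% = response of the positive control SU9516; nearly all actives have a fitted effect of over 60% in size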
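alpha7betagal+/- myoblasts (passage 13, 250/well) treated 48 h at 37C with compounds at 1:260 dilution of DMSO stock. Lysed, then beta-galactosidase activity read as FDG fluorescence (ex 480/em 540) after 30 min, with pre-read for autofluorescence.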
Anesthetic bind = binds horse apoferritin like a general anesthetic. P02791. apoferritin/1-aminoanthracene competitive binding, fluorescence. Potency, µM (series often up to 77.5 µM), for the others: top-dose activity change, negative = displacement, hits mostly inhibitors. 350,000 tested, 0.074% active. AID 485281; note: potency is the fitted concentration of half-maximal effect; % is set by controls: 0 for no effect and ±100 for the full control effect; nearly all actives have a fitted effect of over 20% in size
Target sequence (P02791 2-175 limits assumed): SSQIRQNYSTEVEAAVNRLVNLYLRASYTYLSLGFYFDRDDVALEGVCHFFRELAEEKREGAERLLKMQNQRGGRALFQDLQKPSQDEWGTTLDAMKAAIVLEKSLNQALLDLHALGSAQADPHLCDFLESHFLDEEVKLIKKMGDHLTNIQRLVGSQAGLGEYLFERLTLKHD
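Apoferritin-based anesthetic binding model; compound displacement of fluorescent 1-AMA measured as endpoint fluorescence after 10 minutes at room temperature, scaled to free-ligand and complex controls.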
Glioma ERSR ind = inducers of ER stress response in human glioma cells | U87-MG GRP78 promoter luciferase reporter, 16 h | Potency, µM, inactives show at the top dose activation, most hits filed as activators | 420,000 tested, 0.02% active; note: potency is the fitted concentration of half-maximal effect; series mostly up to about 76 µM; % of control where 0% means no effect; nearly all actives have a fitted effect of over 35% in size
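Stably transfected U87-MG human glioma cells carrying a GRP78-based luminescent sensor were seeded at 1000 cells/well, pin-dosed with compounds and incubated 16 h. Luciferase reagent was then added, and end-point luminescence was read after 10 min at room temperature.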
N370S GC mod = inhibitors or activators of N370S glucocerebrosidase for Gaucher disease | P04062 | N370S GC spleen homogenate, 4MU-glucoside fluorescence | Potency, µM (series often up to 59.4 µM), without a hit: at the top dose activity change, negative = inhibition, actives largely listed as inhibitors | 330,000 tested, 0.092% active | AID 2101;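 note: potency is the fitted concentration of half-maximal effect; 0% = full enzyme activity and -100% = no enzyme basal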
CBFb-RUNX1 inh = inhibitors of human CBF-beta and RUNX1 interaction. AlphaScreen CBFb-His/RUNX1-biotin binding, biochemical. 230,000 tested, under 10 active. Potency, µM (series often up to 59.8 µM), without a hit: at the highest dose activity, negative = inhibition, actives largely listed as inhibitors; note: % of control where 0% means no effect
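Bead-based AlphaScreen assay; binding partners His-tagged CBF-beta and biotinylated RUNX1 at 30 nM each. Compound exposure 15 min after a 20-min protein preincubation; bead step 90 min; all steps at room temperature.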
* hit, by the source's call; [ ] = dose if it differs, or a comment. The sample as a whole holds a higher share of hits than the screen did. Unless noted, calls come from the whole dose curve; as a rule, active = well fitted curve in the direction sought with a large enough effect; inconclusive = small, poorly fitted or top-dose-only effect, or another doubt; inactive = no such curve, though single readings can be large; an effect the other way counts as inactive or inconclusive.

How did COc1cccc(CC(NC(C)=O)C(=O)NC2CCN(c3nc(C)cc(C)c3C#N)CC2)c1 (stereo not drawn) do in these assays?
ClpP mod: inconclusive; a7 integrin act: -0.3%; Anesthetic bind: -6.5%; Glioma ERSR ind: -6.7%; N370S GC mod: 1.8%; CBFb-RUNX1 inh: -2.5%

How did Cc1ccc(NC(=O)Cn2c(-c3ccc4c(c3)OCO4)cn(-c3ccccc3)c2=O)cc1C do in these assays?
ClpP mod: 28.2µM*; Anesthetic bind: -5.7%; Glioma ERSR ind: 0.8%

How did O=C(C(Cc1ccccc1)N1C(=O)C2C3C=CC(C3)C2C1=O)N1CCCCC1 (stereo not drawn) do in these assays?
ClpP mod: 20µM*; a7 integrin act: -20.6%; Anesthetic bind: -8.5%; Glioma ERSR ind: -1.5%; N370S GC mod: 1.9%; CBFb-RUNX1 inh: -0.4%

What do the screens show for `COc1ccccc1C(C)NCC(=O)c1c(C)[nH]c2ccccc12` (stereo not drawn)?
ClpP mod: -1.8%; Glioma ERSR ind: 1.2%

Results for O=c1[nH]c2ccccc2c(=O)n1Cc1ccccc1 ?
ClpP mod: 35.5µM*; a7 integrin act: -23.6%; Anesthetic bind: inconclusive; Glioma ERSR ind: 2.6%; N370S GC mod: inconclusive; CBFb-RUNX1 inh: 3.5%

Results for CC(=O)c1cccc(NC(=O)C(=O)Nc2cccc3ccccc23)c1 ?
ClpP mod: 0.8%; a7 integrin act: 8.91µM*; Anesthetic bind: -12.4%; Glioma ERSR ind: 1.5%; N370S GC mod: 0.9%; CBFb-RUNX1 inh: 1.1%

How did Cn1c2ccccc2c2ncn(CCN3CCOCC3)c(=O)c21 do in these assays?
ClpP mod: 31.6µM*; a7 integrin act: -24.6%; Anesthetic bind: -0.6%; Glioma ERSR ind: -2.4%; N370S GC mod: 1.3%; CBFb-RUNX1 inh: -9.9%

What do the screens show for `COc1cc(CN2CCOc3ccc(C(O)c4cccnc4)cc3C2)cc(OC)c1` (stereo not drawn)?
Glioma ERSR ind: -1.6%

How did CC1(C)CC2CC(C)(CN2C(=O)COC(=O)c2ccc(Cl)cc2N)C1 (stereo not drawn) do in these assays?
ClpP mod: 28.2µM*; a7 integrin act: 17.6%; Anesthetic bind: -13.8%; Glioma ERSR ind: 0.6%; N370S GC mod: -0.7%; CBFb-RUNX1 inh: 1.2%

What do the screens show for `N#C/C(=C\c1c(N2CCCCC2)nc2ccccn2c1=O)C(=O)NC1CCS(=O)(=O)C1` (stereo not drawn)?
ClpP mod: 3.98µM*; a7 integrin act: -18.7%; Anesthetic bind: 100.8%; Glioma ERSR ind: -3.3%; CBFb-RUNX1 inh: inconclusive

What do the screens show for `COCc1ccc(CN2CCOc3c(cc(-c4cc(C)c5cccc(OC)c5n4)cc3OC)C2)o1`?
Glioma ERSR ind: -4.8%

Results for CCc1cn([C@H]2C[C@H](O)[C@@H](CO)O2)c(=O)[nH]c1=O ?
ClpP mod: 0.7%; Anesthetic bind: -1.4%; Glioma ERSR ind: -0.8%; N370S GC mod: 15.2%; CBFb-RUNX1 inh: 5.9%

How did O=C([C@@H]1CC=C[C@@H]2CCN(C3CC3)C(=O)[C@@H]21)N1CCOCC1 do in these assays?
ClpP mod: 0.1%; Glioma ERSR ind: -0.2%

What do the screens show for `Cc1cc(C)cc(-n2ccnc2SCC(=O)O)c1`?
ClpP mod: 28.2µM*; a7 integrin act: 13.4%; Anesthetic bind: -5.4%; Glioma ERSR ind: -5.1%; N370S GC mod: -3.5%; CBFb-RUNX1 inh: 7.9%

What do the screens show for `COCCCn1c(-c2ccc(OC)cc2)nc2nc3ccccc3nc21`?
Anesthetic bind: 145.6%; N370S GC mod: 15.6%; CBFb-RUNX1 inh: 7.4%

How did Cc1ccsc1/C=N/n1cnc2sc(C)c(C)c2c1=O do in these assays?
ClpP mod: 31.6µM*; a7 integrin act: 11.7%; Anesthetic bind: -16.0%; Glioma ERSR ind: 6.2%; N370S GC mod: -0.4%; CBFb-RUNX1 inh: -17.8%

What do the screens show for `CC(C(=O)c1ccccc1)[n+]1ccc(Cl)c2ccc(Cl)cc21` (stereo not drawn)?
ClpP mod: -2.9%; Glioma ERSR ind: 0.0%

What do the screens show for `CCn1c(=O)n(CC)c2cc(N3CCCC3)c(NC(=O)c3cc(Br)ccc3OC)cc21`?
ClpP mod: -0.2%; a7 integrin act: 40.8%; Anesthetic bind: -10.1%; Glioma ERSR ind: -3.8%; N370S GC mod: inconclusive

Results for COc1ccc(C2Nc3ccccc3-c3cc(C)nn32)cc1OC (stereo not drawn) ?
ClpP mod: 14.1µM*; Anesthetic bind: -3.1%; Glioma ERSR ind: -0.6%

Results for COc1ncccc1C(=O)N1CCOc2ccc(C(O)C(c3ccccc3)c3ccccc3)cc2C1 (stereo not drawn) ?
Glioma ERSR ind: -4.7%

Results for CC(C)C(=O)SCCCCCCC(=O)Nc1nc(-c2ccccc2)cs1 ?
Anesthetic bind: -10.7%; Glioma ERSR ind: inconclusive; N370S GC mod: -11.7%; CBFb-RUNX1 inh: 17.3%

How did COc1cccc2sc(Nc3nnc(-c4ccc(F)cc4)o3)nc12 do in these assays?
ClpP mod: 4.1%; a7 integrin act: -13.6%; Anesthetic bind: -0.1%; Glioma ERSR ind: 0.1%; N370S GC mod: inconclusive; CBFb-RUNX1 inh: inconclusive

What do the screens show for `CCOC(=O)N1CCN(C(=O)CCS(=O)(=O)c2ccc3c(c2)CCN3C(=O)CC)CC1`?
ClpP mod: 1.5%; a7 integrin act: -8.2%; Anesthetic bind: 3.0%; Glioma ERSR ind: -2.1%; N370S GC mod: -13.9%

How did COC(=O)c1ccc(C(=O)NCC2Cc3cccc(-c4ccc(C(=O)OC)cn4)c3O2)cc1 (stereo not drawn) do in these assays?
Glioma ERSR ind: -1.3%

What do the screens show for `O=C1CCCc2c1cc(C(=O)NC1CCSC1=O)c(=O)n2-c1ccccc1` (stereo not drawn)?
ClpP mod: 25.1µM*; a7 integrin act: -12.9%; Anesthetic bind: -9.7%; Glioma ERSR ind: -2.6%; N370S GC mod: 7.5%; CBFb-RUNX1 inh: -0.4%

Results for c1ccc(-n2c(-c3ccco3)nnc2-c2ccco2)cc1 ?
ClpP mod: 14.1µM*; a7 integrin act: -6.1%; Anesthetic bind: -2.7%; Glioma ERSR ind: -4.4%; N370S GC mod: 2.8%; CBFb-RUNX1 inh: -2.5%

What do the screens show for `Cc1ccc2nc(-c3cccc(Br)c3)cc(C(=O)NCC3CCCO3)c2c1` (stereo not drawn)?
ClpP mod: 14.1µM*; a7 integrin act: 1.6%; Anesthetic bind: -3.6%; Glioma ERSR ind: -0.7%; N370S GC mod: 1.9%

Results for C[C@@]12CC[C@H]3OC(=O)C=C3C1CC[C@@]13CC(CCC12)[C@](CO)(O[C@H]1O[C@H](CO)[C@@H](O)[C@H](O)[C@H]1O)C3 (stereo partly drawn) ?
ClpP mod: 2.0%; a7 integrin act: 2.3%; Glioma ERSR ind: -1.1%; N370S GC mod: 17.8µM*

What do the screens show for `O=C1OC(=O)c2ccccc21`?
N370S GC mod: 2.2%; CBFb-RUNX1 inh: 1.3%[21.7 µM]

Results for COc1ccc(-c2cc(C(F)(F)F)nc(SCC(=O)Nc3sc4c(c3C#N)CCC4)n2)cc1 ?
ClpP mod: -27.6%; a7 integrin act: -10.5%; Anesthetic bind: 7.1%; Glioma ERSR ind: -5.4%; N370S GC mod: 7.8%; CBFb-RUNX1 inh: -1.7%
